Activity calls are given as the source filed them.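 Rule for the calls: active = fitted half-maximal concentration AC50 at or below ten times the highest valid tested dose, with signal falling as DNA is displaced (actives reach about 34 µM in these data); inconclusive = flat fit at moderate signal loss, or poor fit quality; inactive = the rest, including signal rising instead of falling.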
Assay: DNA intercalators displacing acridine orange, dose response, artefact control for KSHV LANA DNA-binding inhibitor project, biochemical, fluorescence polarization, cherry-picked samples, set 2 (AID 504727);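 for activity change, negative = DNA displacement: 0% = median of neutral control wells and -100% = mitoxantrone positive control wells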
Settings: AC50: Acridine orange-DNA displacement; series mostly up to 35 µM; activity change, negative = DNA displacement: at the top concentration

Activity change, negative = DNA displacement, inactive:
Cc1cnc(NC(=O)Cc2c[nH]c3ccccc23)s1 0.01%
CCc1ccc(N2CC(C(=O)OCC(=O)N(CC)c3c(N)n(Cc4ccccc4)c(=O)[nH]c3=O)CC2=O)cc1 (stereo not drawn) 1.35%
COc1cc(OC)cc(-c2c(-c3ccsc3)c3cc(Br)ccc3n2C)c1 2.88%
O=C(O)c1ccc(-n2cccc2/C=C2/SC(=O)N(CC(=O)N3CCCC3)C2=O)cc1 -3.47%
O=C(O)c1cccc(-n2cccc2/C=C/[N+](=O)[O-])c1 5.04%
Nc1ccccc1C(=O)N1O[C@@H]2C=C[C@H]1CC2 -1.77%
COc1ccc(/C=C/c2cc(C(F)(F)F)[nH]c(=O)n2)cc1OC -1.76%
Cc1ccc(S(=O)(=O)/N=C/c2ccc(N(C)C)cc2)cc1 1.03%
S=c1c2c(nc3nc[nH]n13)CCC2 2.23%
CN1CCc2c(sc(NC(=O)c3ccc4ccccc4c3)c2C(N)=O)C1 -5.43%
O=C(O)c1ccc(-n2cccc2/C=C2/NC(=O)N(c3cccc(Cl)c3)C2=O)cc1 27%
Cc1ccc(N(C)C(=O)C2CCCN2S(=O)(=O)c2ccc3c(c2)n(C)c(=O)c(=O)n3C)cc1 (stereo not drawn) 4.43%
CCN(CC)c1ccc2cc(S(=O)(=O)c3ccc(C)cc3)c(=O)oc2c1 -122%
CN(C)S(=O)(=O)c1cccc(N2C(=O)CC3(CCCCC3)CC2=O)c1 3.65%
CC(C(=O)O)N1C(=O)/C(=C/C=C/c2ccco2)SC1=S (stereo not drawn) 14.1%
NC(=S)N/N=C/c1ccc(-c2ccc([N+](=O)[O-])cc2)o1 16.8%
Cn1c(=O)oc2cc(S(=O)(=O)CCC(=O)N3CCN(c4ccccc4F)CC3)ccc21 -10%
CC(C)Cn1c(N)c(C(=O)CSc2nnc(-c3ccco3)n2C)c(=O)n(C)c1=O 0.267%
CC(OC(=O)CCN1C(=O)C2CC=CCC2C1=O)C(=O)Nc1ccc(F)cc1 (stereo not drawn) 2.67%
CSC(=NS(=O)(=O)c1ccc(N)cc1)NS(=O)(=O)c1cccs1 5.36%
O=C(/C=C/c1ccco1)Nc1ccccc1C(=O)Nc1cccc(C(=O)O)c1 5.18%
O=S(=O)(O)c1cc(Cl)cc(N=Nc2ccc(O)cc2O)c1O -2.84%
NNC(=O)CC1=NNC(=O)C1 2.31%
CC(=O)N(C(C)=O)N1C(=O)c2cccc3c(N4CCOCC4)ccc(c23)C1=O 10.5%
Cc1cccc(COc2ccc(/C=N/NC(=O)c3nnn(-c4nonc4N)c3COc3ccc(F)cc3)cc2)c1 -3.72%
CCNc1nc(NC(C)C)nc(NS(=O)(=O)c2ccc(N)cc2)n1 4.91%
NNC(=S)Nc1ccc(S(=O)(=O)N2CCOCC2)cc1 7.25%
CCn1c(SCc2nc3sc(C(=O)O)c(C)c3c(=O)[nH]2)nc2ccccc21 -11%
C=CC1=C(C(=O)O)N2C(=O)[C@@H](NC(=O)/C(=N/OCC(=O)O)c3csc(N)n3)[C@H]2SC1 -1.81%
CCOc1ccc(-n2c(Cc3cc(=O)[nH]c(=O)[nH]3)nnc2SCc2cccnc2)cc1 2.46%
NC(=O)c1ccc(NC(=O)C2COc3ccccc3O2)cc1 (stereo not drawn) 4.29%
O=C(CN1CCN(C(=O)CNC(=O)c2ccc3c(c2)OCO3)CC1)Nc1ccc(F)cc1 3.42%

AC50, active:
O=C(c1ccccc1)c1ccc(O)cc1O 7.3 µM
O=C1c2cccc3c(O)ccc(c23)C(=O)N1c1ccc(Cl)cc1 2.95 µM
CCOc1ccc(/C=C2\CCCc3c2nc2ccccc2c3C(=O)O)cc1OC 1.73 µM
COc1cccc2c1C(=O)c1c(O)c3c(c(O)c1C2=O)C[C@](O)(C(C)=O)C[C@H]3O[C@@H]1C[C@@H](N)[C@@H](O)[C@@H](C)O1 2.98 µM
CN(C)/C=C1\C=C2C(=O)c3ccccc3N2C1=O 0.065 µM
COc1ccc(C2C(C(=O)c3cccs3)=C(O)C(=O)N2c2nncs2)cc1 (stereo not drawn) 3.42 µM

Source: PubChem BioAssay AID504727 (Broad Institute, 2011)
